Assay results published in PubChem BioAssay (EPA / NIEHS).
“And” between values parts separate entries of the source, which are not always exact repeats. Identical values can stand only once. The source made the active and inactive calls. How the source made its calls: active means hit-call score of the fitted dose curve at least 0.9, where 1 is the maximum; inactive means score below 0.9.

The compounds below were run on Vascular cell adhesion molecule 1 (VCAM1), VCAM1 (gene 7412) (assay: BSK_IMphg_VCAM1: BioMAP Diversity Plus: IMphg Assay for Vascular cell adhesion molecule 1 (VCAM1) Biomarker Activity (AID 2284286)). Details: primary human endothelial cells with macrophages.
Procedure: BSK_IMphg is a cell-based, multiplexed-readout assay that uses venular endothelial cells and macrophages, a human vascular primary cell, with measurements taken at 24 hours after chemical dosing in a microplate: 96-well plate.BSK_IMphg_VCAM1 is an assay component measured in the BSK_IMphg assay. It measures VCAM-1 antibody related to regulation of gene expression using ELISA technology.Data from the assay component BSK_IMphg_VCAM1 was analyzed at the endpoint, BSK_IMphg_VCAM1, in the positive analysis fitting direction relative to DMSO as the negative control and baseline of activity. Using a type of binding reporter, gain or loss-of-signal activity can be used to understand protein changes. To generalize the intended target to other relatable targets, this assay endpoint is annotated to the 'cell adhesion molecules' intended target family, where the subfamily is 'Immunoglobulin CAM'.
The levels of cell surface (or secreted, indicated by the prefix "s") biomarker endpoints were measured by ELISA. Overt cytotoxicity to cells in confluent adherent cultures (all systems other than the BT system) was assessed by measuring total protein levels using sulforhodamine B (SRB) staining in parallel cultures at the time of biomarker measurements, indicated as SRB endpoints. For proliferation assays for adherent cell types, individual cell types are cultured at sub-confluence and relative cell numbers quantified by SRB staining at time points optimized for each system (48 h: 3C and CASM3C systems; 72 h: BT and HDF3CGF systems; 96 h: SAg system). SRB was performed by staining cells with 0.1% SRB after fixation with 10% TCA and reading wells at 560 nm.Viability and proliferation of PBMC (T cells) was quantified by Alamar Blue reduction for the SAg and BT systems. For PBMC viability (referred to as PBMC Cytotoxicity within the assay endpoint names), cells were plated (75,000/well in a 96-well plate) and then chemical samples added for 1 h before addition of activators, SEB and TSST-1 (20 ng/mL final concentration each). Cells were incubated for 90 h. Then, Alamar Blue (20 uL/well) (Invitrogen, Cat DAL1100) was added for 6 h, and the plates were read with a fluorescence microplate reader at 546/580 nm (excitation/emission). For PBMC proliferation, cells were plated and activated as above but incubated for only 16 h prior to addition of Alamar Blue. Plates were read after 6 h.

Row | Structure (SMILES) | outcome | AC50
1 | O=C(O)CCC(F)(F)C(F)(F)C(F)(F)C(F)(F)C(F)(F)F | inactive | 
2 | CN(Cc1cnc2nc(N)nc(N)c2n1)c1ccc(C(=O)N[C@@H](CCC(=O)O)C(=O)O)cc1 | inactive | 
3 | O=C(O)C(F)(F)OC(F)(F)C(F)(F)OC(F)(F)C(F)(F)OC(F)(F)C(F)(F)C(F)(F)C(F)(F)F |  | 51.8 µM (active) and 48.8 µM (active)
4 | O=P(O)(O)CCC(F)(F)C(F)(F)C(F)(F)C(F)(F)C(F)(F)C(F)(F)C(F)(F)C(F)(F)F | inactive | 
5 | OCC(F)(F)C(F)(F)C(F)(F)C(F)(F)C(F)(F)C(F)(F)C(F)(F)C(F)(F)C(F)(F)C(F)(F)C(F)(F)F | inactive | 
6 | CN(CCO)S(=O)(=O)C(F)(F)C(F)(F)C(F)(F)C(F)(F)C(F)(F)C(F)(F)C(F)(F)C(F)(F)F | inactive | 
7 | O=S(=O)(O)C(F)(F)C(F)(F)C(F)(F)C(F)(F)C(F)(F)C(F)(F)C(F)(F)C(F)(F)C(F)(F)C(F)(F)F | inactive | 
8 | O=C(CC(=O)C(F)(F)C(F)(F)C(F)(F)F)c1cccs1 |  | 50.5 µM (active) and 43.4 µM (active)
9 | O=C(O)CCC(F)(F)C(F)(F)C(F)(F)C(F)(F)C(F)(F)C(F)(F)F | inactive | 
10 | O=P(O)(O)CCC(F)(F)C(F)(F)C(F)(F)C(F)(F)C(F)(F)C(F)(F)F | inactive | 
11 | C=CC(=O)OCCC(F)(F)C(F)(F)C(F)(F)C(F)(F)C(F)(F)C(F)(F)C(F)(F)C(F)(F)F | inactive | 
